Test results published in ChEMBL document CHEMBL4513216, “Probing the Open Global Health Chemical Diversity Library for Multistage-Active Starting Points for Next-Generation Antimalarials” (ACS Infect Dis, 2020).
Out of some 69,000 compounds screened, about 8,600 (12%) showed an effect of 50% or more. The entries come from a sample that favours strong results as a whole.

Tested on: Plasmodium berghei
Experiment: Screen against P. berghei liver stage (PbLuc), transformed with Luciferase, at 10uM
Format: functional, HepG2
Conditions: tested at 10 uM

| SMILES | INHIBITION [%] |
| --- | --- |
| O=C(Nc1nc2c(s1)CN(S(=O)(=O)C1CC1)CC2)c1ccc(Cl)s1 | 73.3 |
| OC[C@H]1CN(Cc2c(Cl)cncc2Cl)C[C@H]1CN1CCOCC1 | -37.9 |
| CCC(CN1CCOCC1)NC(=O)Cc1c(C)[nH]c2cc(C)cc(C)c12 (configuration not stated) | 6.32 |
| Cc1ccc(CNC2CCCc3c2cnn3Cc2ccccc2)s1 (configuration not stated) | 60.9 |
| OCC1(CCOc2ccccc2)CCCN(c2ccc(Cl)cn2)C1 (configuration not stated) | 83.3 |
| CCc1nc(C2CCCN2Cc2nc(Cc3ccccc3)no2)no1 (configuration not stated) | 31.3 |
| CN(Cc1ccncc1)C1COC2(CCN(c3ncc(F)cn3)CC2)C1 (configuration not stated) | 37.8 |
| Cc1c(CN2Cc3nccn3CC2c2ccccc2)cnn1C (configuration not stated) | 14.435 |
| Cc1ccc(C(CNCc2cccnc2)N2CCOCC2)s1 (configuration not stated) | 42.3 |
| Cc1ccc(N2CCCC(NCc3c(C)noc3C)C2)nn1 (configuration not stated) | -89 |
| CC1(C)[C@H](Cc2cc(CO)on2)C[C@@H]1NCc1ccc(CO)o1 | 58.5 |
| O=C(Nc1cnn(Cc2ccc(F)cc2Cl)c1)C1CC1 | -10.8 |
| c1ccc(OCCN2CCCCC2Cn2cncn2)cc1 (configuration not stated) | 40.9 |
| COc1cc(CNc2cnn(CCN3CCOCC3)c2)cc(OC)c1 | 1.74 |
| Clc1ccccc1C1(c2ccnc(-c3ncccn3)n2)CCNCC1 | 33.5 |
| COc1cccc(-n2cc3[nH]c(=O)n(C(C)C)n3c2=O)c1 | -34 |
| CCOCC1CCN(C(=O)C(c2ccc(F)cc2)N(C)C)CC1 (configuration not stated) | 17.5 |
| CO[C@@H]1CCN(C2CCOCC2)C[C@@H]1Cc1ccccc1 | -84.9 |
| Cc1ccc(CN2CCc3onc(C(=O)NCCN(C)C)c3C2)o1 | 54.4 |
| O=C(c1cc(C2CC2)nc2onc(-c3ccccc3)c12)N1CCOCC1 | 51.7 |
| CC(=O)N1CCCCC1c1nc(N)ncc1-c1ccccc1 (configuration not stated) | 38.1 |
| Cn1nccc1-c1ccc2nc(C3CCN(CCO)CC3)nn2c1 | 33.4 |
| Cc1[nH]ncc1C(=O)N1CCCC(c2ccn[nH]2)C1 (configuration not stated) | 23.5 |
| CCc1nnc(Nc2cccc(C3CCCN(CC(C)(C)C)C3)n2)s1 (configuration not stated) | -34.6 |
| COCC(=O)N1CCC2(CC1)CC(N1CCOCC1)c1ccc(C)cc12 (configuration not stated) | -24.8 |
| OC1(CNc2ccccc2)CCNCC1 | 20.9 |

| SMILES | INHIBITION [%] |
| --- | --- |
| O=C1OCCN1CC(=O)N1C[C@@H]2CC[C@H]1CN(C(=O)c1ccccc1)C2 | -12.6 |
| O=C(O)[C@H]1C[C@@H](C(=O)NCc2ccncc2)CN(Cc2ccccc2)C1 | 17.2 |
| Cc1nnc(CN(C)S(=O)(=O)c2ccc(Br)cc2Cl)n1C | 33.1 |
| COc1ccccc1C1CC(=O)Nc2c1c(=O)[nH]n2C1CCCC1 (configuration not stated) | 11.7 |
| CCOC(=O)N1[C@@H](c2ccco2)[C@@H](CO)C[C@]12CCCCNC2=O | 1.04 |
| O=C(NC1COC2(CCN(CC3CCC3)CC2)C1)c1ccccn1 (configuration not stated) | -7.59 |
| CSc1ccc(CN2CCC(CCC(=O)Nc3ccccc3)CC2)cc1 | 64.5 |
| Cc1ccccc1SCC(=O)NC1CCC(n2cnnc2)CC1 (configuration not stated) | 34.1 |
| Fc1cccc(NCc2ncc[nH]2)c1 | 10.3 |
| CC(=O)N1Cc2nccn2CC(CNC(=O)c2cccnc2)C1 (configuration not stated) | -48.4 |
| CN(Cc1ncc(-c2ccccc2)o1)C1CCCN(c2cccnn2)C1 (configuration not stated) | 43.2 |
| Cc1ccc(-c2cnn(CC(=O)NC(C)C)c2)cc1 | 45.7 |
| Fc1cccc(N2CCCC3(C2)CN(c2cnccn2)CCO3)c1 (configuration not stated) | 23.3 |
| Cc1ccc(Nc2nccc(C3CCN(C(=O)CO)C3)n2)nc1 (configuration not stated) | 40.6 |
| CN(C)[C@@H]1CN(C(=O)c2ccc(C#N)cc2)[C@@H]2CCCO[C@H]12 | -73.3 |
| Cc1nnc(NC(=O)NCCN(C(=O)OC(C)(C)C)C2CC2)s1 | 4.34 |
| O=C(c1ccco1)N1CCOCC2(C1)CN(c1cccnc1)C(=O)CO2 (configuration not stated) | 3.58 |
| CC(=O)N1CCCC(C(=O)N2CCN(Cc3cc(C)on3)CC2)C1 (configuration not stated) | 71.2 |
| CNc1nc(C2CCN(C(=O)CC3CCCC3)C2)nc2c1CN(C)CC2 (configuration not stated) | 67.7 |
| c1ccc(CN2CC[C@]3(C[C@@H](Oc4ccccn4)CO3)C2)nc1 | 31.3 |
| O=C(c1ccn(COc2ccc(F)cc2)n1)N1CCCCCC1 | -24.6 |
| Cc1cc2nc(C(C)C)cc(N(C)CC3CCN(C(C)C)C3)n2n1 (configuration not stated) | 27.6 |
| Cc1cccc(C(=O)N2CCCC(Cc3cncc4ccccc34)C2)n1 (configuration not stated) | -22.6 |
| CCc1nc(N2CCCN(c3ncccn3)CC2)c2cnn(C)c2n1 | 33.3 |
| Cc1cccc(N2CCCC2c2nc(C)ncc2CN(C)C)n1 (configuration not stated) | -3.94 |
| O=C(NCc1cccc(F)c1F)c1cc(CN2CCCC(O)C2)on1 (configuration not stated) | 34.1 |

| SMILES | INHIBITION [%] |
| --- | --- |
| CNC(=O)NCC(CO)Cc1cccc(OC(F)(F)F)c1 (configuration not stated) | -10.3 |
| CC(C)N1CCc2ncn(C(C)C)c2C1C(=O)NCCN1CCCC1 (configuration not stated) | 30.5 |
| O=C(C[S+]([O-])Cc1ccccc1F)N1CCc2sccc2C1 (configuration not stated) | -13.9 |
| Fc1ccc(C2(CNCC(F)F)CCOC2)cc1 (configuration not stated) | 22.5 |
| CCCS(=O)(=O)N1CCC2(CC1)CC(N1CCCC1)c1ccccc12 (configuration not stated) | 71.8 |
| CS(=O)(=O)NCCNC(=O)C1(c2ccc(F)cc2)CC1 | 27.6 |
| CCn1c(C2CCCN(Cc3cc(C)cc(C)c3)C2)nn(C)c1=O (configuration not stated) | -17.8 |
| Cc1nnc([C@]23COC[C@H]2CN(S(=O)(=O)c2cccnc2)C3)o1 | -2.26 |
| CCOCC1CN(Cc2ccc3c(c2)OCO3)Cc2nccn2C1 (configuration not stated) | 29 |
| Cc1cc(N2CCN(CCO)CC2)nc(-c2ccncc2)n1 | 30 |
| CC(C)c1nnc2n1CCN(Cc1cc(Cl)c3c(c1)OCO3)C2 | 33.7 |
| Cc1cc(NC(=O)C(C)Cn2cc(Br)cn2)no1 (configuration not stated) | 67.1 |
| CC[C@H]1CN(C(=O)c2cnc(N3CCN(C)CC3)nc2C)CC[C@@]1(C)O | 1.93 |
| Cc1ccsc1CNC(=O)c1ccc(N2CCOC2=O)cc1 | 56.8 |
| CN1CC2(CCN(CCCOCc3ccccc3)CC2)OC1=O | 42.8 |
| Cn1cc(CN2CCCC(CCc3ccccc3C(F)(F)F)C2)cn1 (configuration not stated) | 43 |
| Cc1noc(C)c1CN1CCOC(CNc2cccnn2)C1 (configuration not stated) | -7.35 |
| CC(=O)Nc1ncc(S(=O)(=O)N2CCC(C)CC2)s1 | 61.2 |
| CC(C)c1noc(C(C)S(=O)(=O)Cc2nc(C3CC3)no2)n1 (configuration not stated) | 70 |
| COCC(=O)N1CCC2(CC1)COc1ccccc1S(=O)(=O)N(C)C2 | 66.8 |
| COc1c(CNCc2ccc(CN(C)C)cc2)c(C)nn1C | -15.8 |
| CN(Cc1nccn1C)C1CCN(CCc2ccccn2)CC1 | -3.2 |
| O=C(CCN1CCCCC1c1cc2ccccc2[nH]1)N1CCOCC1 (configuration not stated) | 55.8 |
| OCCOCCNCC1(c2ccc(F)cc2)CCOC1 (configuration not stated) | 31.6 |
| O=C(CN1CCOc2ccccc2C1)NCc1cc2n(n1)CCNC2 | 21.7 |
| COCCCC1CCCN(Cc2c(C)ccc3ncccc23)C1 (configuration not stated) | 5.41 |

| SMILES | INHIBITION [%] |
| --- | --- |
| NCC1Cc2cccc(-c3nccc(N4CCC(O)CC4)n3)c2O1 (configuration not stated) | 92.1 |
| COCCC(=O)N1C[C@@H](c2ccc(F)c(F)c2)[C@@]2(CCCC(=O)N2)C1 | 17.4 |
| Cc1cc(C(=O)Nc2n[nH]c(C3CC3)n2)c2c(C)noc2n1 | 6.83 |
| Cc1ccc(CNCCN2CCOCC2)o1 | 5.34 |
| O=C(NC[C@H]1OC[C@@H]2CCN(Cc3ccco3)C[C@@H]21)c1ccsc1 | 23.5 |
| CCO[C@@H]1CO[C@@]2(CCN(Cc3ccc4c(c3)OCO4)C2)C1 | 18.6 |
| CSCC[C@H](N)C(=O)NCc1cc2n(n1)CCCN(C(=O)C1CCC1)C2 | 28.5 |
| Cc1ccc(-c2nc3cc(S(=O)(=O)N4CCCC4)ccc3n2C)o1 | 14.1 |
| CN(Cc1cnccn1)S(=O)(=O)N1CCCC1c1ccco1 (configuration not stated) | 4.3 |
| O=S(=O)(NC1CCCCC12OCCO2)c1cc(F)cc(F)c1 (configuration not stated) | 6.83 |
| CN(CC(=O)N1CC(C)(C)[C@](O)(C2CC2)C1)Cc1ccncc1 | 41.5 |
| CCC(O)CN1CCN(C(=O)c2ccc3c(c2)COC3)CC1 (configuration not stated) | -9.37 |
| NC(=O)[C@@H]1CCCN1C(=O)c1csc(-c2ccc(C(F)(F)F)cc2)n1 | 28.4 |
| c1ccc(C2CCN(c3cncc(-n4cccn4)n3)CC2)cc1 | 85.1 |
| CCc1ccc(C(=O)N2CCC3(CCC(=O)N(CCN(C)C)C3)CC2)[nH]1 | 70.4 |
| CCc1cccc(CC(=O)NC2CCN(C(=O)NC(C)(C)C)CC2)c1 | 12.6 |
| Cn1cc(Cl)cc1C(=O)N1CCN(CCc2cccs2)CC1 | 23.73 |
| CN(Cc1noc(C2CC2)n1)C1CCN(CCS(C)(=O)=O)C1 (configuration not stated) | -24.2 |
| CNC(=O)Cn1cc(Nc2cccc(F)c2C#N)cn1 | -0.514 |
| CC(NC(N)=O)C(=O)N(C)Cc1cccc(C(F)(F)F)c1 (configuration not stated) | 12 |
| CC(CNCc1ccc2c(c1)n(C)c(=O)n2C)Oc1ccccn1 (configuration not stated) | -8.51 |
| COCCOc1ncccc1C(=O)N1CCCC1Cn1cc(C)cn1 (configuration not stated) | 15.5 |
| CC(C)c1cc(C(=O)NCC2(C(N)=O)CCOCC2)nn1C(C)(C)C | 62.4 |
| Cc1ccsc1[C@@H]1CCN(C(=O)CCc2nc3ccccc3[nH]2)C[C@H]1O | -27.5 |
